T cruzi growth-1 = blocks T. cruzi growth in NIH3T3 culture; inhibition, % at 8.34 µM; AID 624255; 77,000 compounds, 5.9% hits; T. cruzi beta-gal in NIH3T3, GalScreen luminescence, 90 h;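 active means mean inhibition above about 93%, with at least 55% of replicates each passing it, limit read from the data, passing the limit was not always enough; inconclusive means only one of those two conditions holds; inactive means neither condition holds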
C diff HTS = inhibitors of Clostridium difficile growth; Clostridium difficile clinical isolate growth, OD600, 24 h; active compounds read low; growth activity, negative = inhibition, % at 16 µg/mL (by protocol); 86,000 compounds, 0.25% hits; AID 1259249;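 active means mean growth activity at or below -80% and every replicate also at or below -80%; inconclusive means mean at or below -80% but some replicate above -80%; inactive means mean growth activity above -80%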;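 further: 0% = DMSO wells and -100% = levofloxacin 16 µg/mL wells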
Pf Dd2 growth = P. falciparum Dd2 growth inhibition | 94,000 compounds, 2.3% hits | activity change, % at 10 µM | SYBR Green, 72 h; active compounds read low; in the data active means activity change below about -80%; inconclusive means no clear call, values can overlap the other calls
T cruzi growth-2 = Trypanosoma cruzi proliferation inhibition. shares compounds with T cruzi growth-1. T. cruzi beta-gal in NIH3T3, GalScreen luminescence, 90 h. inhibition, % at 8.35 µM. 5,600 compounds, 72% hits;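 active means mean replicate inhibition above about 95% and at least 55% of replicates individually reaching it, limit read from the data; inconclusive means only one of the two criteria is met; inactive means neither criterion is met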
T cruzi growth-3 = blocks T. cruzi growth in NIH3T3 host cells; shares compounds with T cruzi growth-1; T. cruzi beta-gal in NIH3T3, GalScreen luminescence, 90 h; inhibition, % at 2.09 µM; 5,600 compounds, 21% hits;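 active means mean inhibition above about 95%, with at least 55% of replicates also reaching it, limit read from the data; inconclusive means meets just one of the two conditions; inactive means meets neither condition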;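 further: plate controls were neutral control median for no effect and positive control median for full effect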
3T3 cytotox = cytotoxicity in mouse NIH/3T3 fibroblasts. cytotoxicity (signal decrease), % at 8.35 µM. NIH/3T3 viability, CellTiter-Glo ATP luminescence, 90 h. 5,600 compounds, 14% hits. shares compounds with T cruzi growth-1;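 active means mean signal decrease across replicates above about 35% based on untreated-well scatter, with enough replicates individually passing, limit read from the data; inconclusive means no rule stated though some were filed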;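 further: 0% = median of neutral control wells and 100% = median of positive control wells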
3T3 cytotox 2 = cytotoxicity in mouse NIH/3T3 fibroblasts; shares compounds with T cruzi growth-1; NIH/3T3 viability, CellTiter-Glo ATP luminescence, 90 h; inhibition, % at 24.9 µM; 5,600 compounds, 56% hits; AID 651744;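 active means mean loss of cell viability signal at or above a set limit, and enough replicates individually reaching it; inconclusive means meets only the mean limit or only the replicate share; inactive means meets neither condition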;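 further: 0% = median of neutral control wells and 100% = median of positive control wells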
* marks the source's active call; other numbers are inactive results; u = inconclusive; x = no result shown. Most compounds without a hit are left out; they make up all but 6.8% or so of the library.

SMILES	T cruzi growth-1	C diff HTS	Pf Dd2 growth	T cruzi growth-2	T cruzi growth-3	3T3 cytotox	3T3 cytotox 2
C[C@H]1CN([C@@H](C)CO)S(=O)(=O)c2ccc(C3=CCCC3)cc2O[C@H]1CN(C)Cc1cncnc1	6.6	6.3	-46.0	x	x	x	x
CCC(=O)Nc1ccc2c(c1)OC[C@@H](C)N(C(=O)COC)C[C@@H](C)[C@H](OC)CN(C)C2=O	-8.4	-5.6	0.5	x	x	x	x
C[C@@H]1CN([C@@H](C)CO)C(=O)c2cc(NC(=O)Nc3cccc4ccccc34)ccc2O[C@@H]1CN(C)C(=O)Nc1ccc(C(F)(F)F)cc1	69.8	-0.2	-36.7	x	x	x	x
COCC(=O)Nc1ccc2c(c1)C(=O)N(C)[C@@H]1CC[C@H](CC(=O)NC3CCCC3)O[C@H]1CO2	-21.3	1.0	1.1	x	x	x	x
C[C@@H]1CN([C@@H](C)CO)C(=O)c2cc(NS(=O)(=O)c3ccc(Cl)cc3)ccc2O[C@H]1CN(C)Cc1ccc(C(F)(F)F)cc1	84.7	23.8	1.8	x	x	x	x
COc1cccc(S(=O)(=O)N[C@H]2CC[C@H](CC(=O)NC3Cc4ccccc4C3)O[C@H]2CO)c1	-5.1	x	12.5	x	x	x	x
C[C@@H]1CCCCO[C@@H](CN(C)S(=O)(=O)c2cccs2)[C@H](C)CN([C@H](C)CO)C(=O)c2cc(NC(=O)Nc3ccc(C(F)(F)F)cc3)ccc2O1	88.3	2.1	-68.9	x	x	x	x
OC[C@@H]1[C@H](c2ccc(C#Cc3ccccc3)cc2)[C@H]2CN(CC3CCOCC3)CCCCN12	117.3*	-5.3	-53.7	99.7*	88.3	23.0	104.6*
C[C@@H](O)C#Cc1ccc([C@H]2[C@@H](CO)N3CCCCN(C(=O)c4ccc(F)cc4)C[C@@H]23)cc1	103.2*	-4.5	3.5	45.7	29.8	-13.6	14.1
CC(C)CC#Cc1ccc2c(c1)O[C@@H](CN(C)C(=O)Cc1cccnc1)[C@@H](C)CN([C@@H](C)CO)S2(=O)=O	x	1.0	-32.3	x	x	x	x
C[C@@H]1CN([C@H](C)CO)S(=O)(=O)c2ccc(C3=CCCCC3)cc2O[C@@H]1CN(C)Cc1ccncc1	109.8*	-1.2	-15.5	99.9*	85.1	29.1	67.2*
C[C@@H]1CN([C@@H](C)CO)C(=O)c2ccccc2-c2ccccc2CO[C@@H]1CN(C)C(=O)Nc1cccc(F)c1	49.4	x	-16.7	x	x	x	x
CC(=O)N(C)C[C@@H]1Oc2cc(C#Cc3ccccn3)ccc2S(=O)(=O)N([C@@H](C)CO)C[C@H]1C	101.8*	-0.9	15.9	91.1	80.8	-7.6	19.4
C[C@@H]1CCCCO[C@H](CN(C)S(=O)(=O)c2ccc(Cl)cc2)[C@@H](C)CN([C@H](C)CO)C(=O)c2cc(NS(=O)(=O)c3ccc(Cl)cc3)ccc2O1	31.6	-3.1	-14.6	x	x	x	x
O=C(C[C@H]1CC[C@@H](NC(=O)C2CCC2)[C@H](CO)O1)NCCCN1CCOCC1	x	-1.5	19.8	x	x	x	x
O=C(C[C@@H]1CC[C@@H]2[C@H](COC[C@@H](O)CN2Cc2cccc(C(F)(F)F)c2)O1)NCc1ccc(Cl)cc1	155.0*	20.8	-56.2	80.6	-3.8	21.5	u
C[C@@H]1CN([C@H](C)CO)C(=O)c2cc(NC(=O)CCN3CCOCC3)ccc2O[C@H]1CN(C)C(=O)NC1CCCCC1	x	-3.7	1.6	x	x	x	x
CN1C(=O)c2cc(NC(=O)Nc3ccccc3F)ccc2OC[C@H]2O[C@@H](CC(=O)O)CC[C@H]21	-7.1	-4.6	11.2	x	x	x	x
Cc1cccc(-c2ccc([C@H]3[C@@H](CO)N4CCCCN(Cc5cccnc5)C[C@@H]34)cc2)c1	120.5*	1.2	-9.1	u	74.0	22.0	102.9*
COc1ccc2c3c(n(C)c2c1)[C@@H](CO)N(CC1CC1)CC31CCN(S(=O)(=O)c2cccs2)CC1	x	1.5	-23.7	x	x	x	x
CN(C)c1ccc2c(c1)[C@@H]1C[C@H](CC(=O)NCc3ccc(Oc4ccccc4)cc3)O[C@@H](CO)[C@@H]1O2	153.1*	-6.7	-74.7	47.0	9.5	52.7*	55.2*
CCNC(=O)[C@@H]1[C@@H](CO)[C@@H]2Cn3c(ccc(-c4ccccc4)c3=O)[C@H]1N2C(=O)C1CC1	3.1	-1.2	15.0	x	x	x	x
C[C@H](O)C#Cc1cnc2c(c1)C(=O)N([C@@H](C)CO)C[C@@H](C)[C@H](CN(C)CC1CCOCC1)O2	x	-0.7	34.3	x	x	x	x
C/C=C/c1cnc2c(c1)C(=O)N([C@@H](C)CO)C[C@@H](C)[C@@H](CN(C)Cc1ccccc1F)O2	x	0.8	6.6	x	x	x	x
C[C@@H]1CN([C@@H](C)CO)S(=O)(=O)c2ccc(C#CCC3CCCC3)cc2O[C@@H]1CN(C)C(=O)CN(C)C	98.3	5.3	-63.7	x	x	x	x
SMILES	T cruzi growth-1	C diff HTS	Pf Dd2 growth	T cruzi growth-2	T cruzi growth-3	3T3 cytotox	3T3 cytotox 2
O=C(Nc1ccccc1)N[C@H]1CC[C@@H](CCNS(=O)(=O)c2cccc(F)c2)O[C@H]1CO	19.6	-9.9	-1.5	x	x	x	x
N#Cc1ccc(-c2ccc3c(c2)[C@H]2[C@H](CCN2C(=O)c2ccc4c(c2)OCO4)[C@@H](CO)N3)cc1	26.2	2.3	-60.5	x	x	x	x
N#C[C@@H]1[C@@H](c2ccc(C#CC3CCCC3)cc2)[C@@H](CO)N1C(=O)c1cccc(F)c1	x	2.0	-39.2	x	x	x	x
C[C@H]1CN([C@@H](C)CO)S(=O)(=O)c2ccc(/C=C/c3ccccc3)cc2O[C@H]1CN(C)C(=O)Nc1cccc(F)c1	123.0*	19.6	-33.0	106.1*	102.6*	38.8*	38.2*
COc1ccccc1-c1ccc2c(c1)[C@@H]1[C@@H](CCN1C(=O)C1CCOCC1)[C@@H](CO)N2	88.9	-16.4	-7.2	x	x	x	x
C[C@H](CO)N1C[C@H](C)[C@@H](CN(C)Cc2ccc(-c3ccccc3)cc2)Oc2cc(C#C[C@@H](C)O)ccc2S1(=O)=O	97.0*	-0.4	-61.1	87.2	107.1*	108.7*	103.5*
CCC(=O)N1CC(=O)N2[C@H](CO)[C@@H](c3ccc(C#CCc4ccccc4)cc3)[C@@H]2C1	x	-15.1	-38.6	x	x	x	x
Cc1ccccc1-c1ccc([C@@H]2[C@@H](CO)N3CCCCN(C(=O)Nc4cccc(F)c4)C[C@@H]23)cc1	3.0	25.1	-30.3	x	x	x	x
C[C@@H]1CCCCO[C@@H](CN(C)S(=O)(=O)c2cccs2)[C@H](C)CN([C@H](C)CO)C(=O)c2cc(NC(=O)NC3CCCCC3)ccc2O1	118.2*	15.5	u	106.2*	35.8	1.9	-2.8
O=C(Nc1cccc(F)c1)N1CCCCN2[C@@H](CO)[C@H](c3ccc(C#CC4CC4)cc3)[C@@H]2C1	u	49.2	-19.0	93.3	102.2*	104.9*	106.0*
COc1cccc(-c2ccc3c(c2)[C@@H]2[C@@H](CCN2S(=O)(=O)c2ccccc2C)[C@H](CO)N3)c1	28.1	3.6	-32.8	x	x	x	x
C[C@@H]1CN([C@H](C)CO)C(=O)CCCn2cc(nn2)CO[C@@H]1CN(C)C(=O)CCC(F)(F)F	u	-5.6	-11.5	46.4	56.3	1.4	-0.4
